In PubChem BioAssay (NCI):
About 79,000 compounds went through this panel and 15% of them were active in at least one assay; those are over-represented in the sample as a whole. Active and inactive are the calls of the source. No stated cut-off is given here; in the data, active means growth inhibition above about 70%; inactive means the rest.

What was measured:
[1] = NCI Yeast Anticancer Drug Screen. Data for the rad52 strain (AID 147);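 further: 0% = growth of vehicle-treated control cultures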; conditions: S. cerevisiae rad52 mutant growth inhibition, hits give high values
In short: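 Growth of repair-deficient yeast cells was compared between compound-treated and vehicle-treated cultures to give percent inhibition.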

[2] = NCI Yeast Anticancer Drug Screen. Data for the wt1 strain (AID 149);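 further: 0% = growth of vehicle-treated wt1 cultures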; conditions: S. cerevisiae wt1 strain (SPY 50644) growth inhibition, hits give high values
In short: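 wt1 strain grown with compound or vehicle; inhibition taken from the growth difference.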

[3] = NCI Yeast Anticancer Drug Screen. Data for the rad50EPP+ strain (AID 151);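 further: 0% = growth of vehicle-treated control cultures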; conditions: S. cerevisiae rad50 mutant strain, hits give high values
In short: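 Measured: growth inhibition of rad50EPP+ yeast. Reference: vehicle-treated controls. Screen uses strains with defined genetic alterations in DNA damage repair or cell cycle control.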

[4] = NCI Yeast Anticancer Drug Screen. Data for the mgt1 strain (AID 153); conditions: S. cerevisiae mgt1 mutant growth inhibition, hits give high values
In short: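 Compounds were applied to mgt1 mutant yeast, and growth was then compared against vehicle-treated control cultures to give percent inhibition.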

[5] = NCI Yeast Anticancer Drug Screen. Data for the rad50 strain (AID 155);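 further: 0% = growth of vehicle-only cultures of the same strain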; conditions: S. cerevisiae rad50 strain growth inhibition, hits give high values
In short: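 DNA repair mutant yeast, compound exposure, growth read-out; inhibition is taken relative to vehicle.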

[6] = NCI Yeast Anticancer Drug Screen. Data for the mec2-1 strain (AID 157); conditions: S. cerevisiae mec2-1 strain, hits give high values
In short: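 Compounds were applied to mec2-1 yeast cells. Their growth was then compared with that of vehicle-treated cultures to give growth inhibition.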

[7] = NCI Yeast Anticancer Drug Screen. Data for the rad14 strain (AID 159);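 further: 0% = growth of vehicle-treated control cultures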; conditions: S. cerevisiae rad14 strain growth inhibition, hits give high values
In short: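 DNA repair-defective yeast, compound-exposed; % growth inhibition derived by comparison with vehicle-treated controls.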

[8] = NCI Yeast Anticancer Drug Screen. Data for the sgs1 mgt1 strain (AID 161);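 further: 0% = growth of cultures given vehicle only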; conditions: S. cerevisiae sgs1 mgt1 strain, hits give high values
In short: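 Growth of a repair-deficient yeast mutant was monitored after compound treatment and expressed as inhibition relative to vehicle-treated cultures.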

[9] = NCI Yeast Anticancer Drug Screen. Data for the CLN2oe strain (AID 163);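 further: 0% = growth of vehicle-only control cultures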; conditions: S. cerevisiae CLN2oe strain, hits give high values
In short: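 Cells of an engineered yeast line with disturbed cell-cycle regulation are treated with compound. Inhibition of growth is then calculated relative to the vehicle-treated reference.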

[10] = NCI Yeast Anticancer Drug Screen. Data for the bub3 strain (AID 167); conditions: S. cerevisiae bub3 mutant strain, hits give high values
In short: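 In this screen, a yeast mutant lacking normal mitotic checkpoint function is challenged with compound. Relative growth versus vehicle gives the inhibition value.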

[11] = NCI Yeast Anticancer Drug Screen. Data for the wt2 strain (AID 169);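 further: 0% = growth of vehicle-treated yeast cultures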; conditions: S. cerevisiae wt2 strain growth inhibition, hits give high values
In short: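 Growth of compound-treated yeast is measured and expressed as inhibition relative to vehicle-only controls.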

[12] = NCI Yeast Anticancer Drug Screen. Data for the mlh1 strain (AID 171);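 further: 0% = growth of vehicle-treated control cultures of the same strain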; conditions: S. cerevisiae mlh1 strain growth inhibition, hits give high values
In short: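 Test agents were incubated with yeast bearing a defined DNA damage repair or cell cycle control alteration; values are growth inhibition normalised to vehicle-treated cultures.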

[13] = NCI Yeast Anticancer Drug Screen. Data for the sgs1 strain (AID 173);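 further: 0% = growth of vehicle-only control cultures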; conditions: S. cerevisiae sgs1 mutant, hits give high values
In short: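 Strain with an altered DNA repair or cell cycle pathway exposed to compound. Growth then measured. Value = inhibition versus vehicle control.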

[14] = NCI Yeast Anticancer Drug Screen. Data for the mlh1 rad18 strain (AID 175); conditions: S. cerevisiae mlh1 rad18 strain growth inhibition, hits give high values
In short: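 A repair-deficient yeast strain is exposed to test compound, and growth is scored relative to vehicle-treated controls.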

[15] = NCI Yeast Anticancer Drug Screen. Data for the rad18 strain (AID 177); conditions: S. cerevisiae rad18 mutant growth inhibition, hits give high values
In short: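 DNA-repair-defective yeast; compound treatment; growth inhibition scored against vehicle.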

[16] = at 5.0 µM (retest, dose inferred, filed as 0.5)
[17] = at 50.0 µM (retest, dose inferred, filed as 5.0)

Measured: growth inhibition

O=[N+]([O-])c1cc(S(=O)(=O)Nc2ccccc2)ccc1Nc1ccccc1
active: [1]; at 11.0 µM 95% | [1]; at 33.0 µM 91% | [1]; at 100.0 µM 76% | [2]; at 11.0 µM 94% | [2]; at 33.0 µM 91% | [2]; at 100.0 µM 81% | [4]; at 11.0 µM 89% | [4]; at 33.0 µM 92% | [4]; at 100.0 µM 82% | [5]; at 11.0 µM 93% | [5]; at 33.0 µM 89% | [5]; [17] 94% | [5]; at 50.0 µM 80% | [5]; at 100.0 µM 75% | [6]; at 11.0 µM 93% | [6]; at 33.0 µM 89% | [6]; [17] 96% | [6]; at 50.0 µM 81.2% | [6]; at 100.0 µM 78% | [7]; at 11.0 µM 89% | [7]; at 33.0 µM 89% | [7]; at 100.0 µM 77% | [8]; [17] 91% | [8]; at 50.0 µM 85.5% | [9]; at 11.0 µM 94% | [9]; at 33.0 µM 89% | [9]; at 100.0 µM 76% | [10]; at 11.0 µM 94% | [10]; at 33.0 µM 91% | [10]; [17] 86% | [10]; at 50.0 µM 76.2% | [10]; at 100.0 µM 76% | [11]; at 11.0 µM 92% | [11]; at 33.0 µM 92% | [11]; at 100.0 µM 83% | [12]; at 11.0 µM 90% | [12]; at 33.0 µM 91% | [12]; at 100.0 µM 79% | [13]; at 11.0 µM 91% | [13]; at 33.0 µM 91% | [13]; at 100.0 µM 83% | [14]; [17] 98% | [14]; at 50.0 µM 77.7% | [15]; at 11.0 µM 95% | [15]; at 33.0 µM 91% | [15]; at 100.0 µM 79%
inactive: [1]; at 1.2 µM 0% | [1]; at 3.7 µM 13% | [2]; at 1.2 µM -16% | [2]; at 3.7 µM -19% | [3]; at 1.2 µM 2% | [3]; at 3.7 µM 2% | [3]; at 11.0 µM 23% | [3]; at 33.0 µM 19% | [3]; at 100.0 µM 3% | [4]; at 1.2 µM -18% | [4]; at 3.7 µM 11% | [5]; at 1.2 µM 11% | [5]; at 3.7 µM 28% | [5]; [16] 51% | [6]; at 1.2 µM 18% | [6]; at 3.7 µM 19% | [6]; [16] 39% | [7]; at 1.2 µM -26% | [7]; at 3.7 µM -29% | [8]; [16] 2% | [9]; at 1.2 µM 14% | [9]; at 3.7 µM -1% | [10]; at 1.2 µM 15% | [10]; at 3.7 µM 40% | [10]; [16] -7% | [11]; at 1.2 µM -28% | [11]; at 3.7 µM -18% | [12]; at 1.2 µM -26% | [12]; at 3.7 µM -15% | [13]; at 1.2 µM 0% | [13]; at 3.7 µM -8% | [14]; [16] 33% | [15]; at 1.2 µM -3% | [15]; at 3.7 µM 18%
